From PubChem BioAssay (NCI)
Values joined by “and” are separate entries in the source; they are usually repeats but may differ in a detail not shown here. Equal values may be shown once. The panel holds about 83,000 compounds, 20% with a hit somewhere; the sample as a whole holds those more often.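 How to read the values: 0–100, growth inhibition (40 = 60% inhibited); 0, no net growth; -100 to 0, cell death (-40 = 40% of starting cells died; -100 = all dead).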 Active and inactive are the calls of the source. Rule for the calls: active = growth percent below 10; inactive = the rest.

test system: CAKI-1 renal; test: NCI-60 one-dose screen, 48 h (100 = growth as untreated, 0 = no growth, -100 = all killed); settings: 10 µM unless noted

Structure (SMILES) | growth
CC[C@@]1(O)C[C@H](OC2CC(N(C)C)C(O)C(C)O2)c2c(O)c3c(c(O)c2[C@H]1OC1CC(N(C)C)C(O)C(C)O1)C(=O)c1cccc(O)c1C3=O (stereo not given in full) | -9.18% (active)
COC1CC(CC2CCC(C)C(C(C)C(=O)O)O2)OC2(OC(C)(C3CCC(C)(C4OC(C5OC(O)(CO)C(C)CC5C)CC4C)O3)CC2C)C1C (stereo not given) | 8.78% (active)
CCC(=O)OC1CCn2c1nc1c2C(=O)C(C)=C(N2CC2)C1=O (stereo not given) | -8.28% (active)
CO[C@H](/C(C)=C/C=C/C(C)=C/c1coc(C)n1)[C@H](C)[C@H]1C[C@@H](O)[C@@]2(C)O[C@H]2/C=C/[C@@H](C)[C@@H]2C[C@@H](CC(=O)O2)C[C@H]2O[C@@H]2C(=O)O1 | 15% (inactive)
CC1=C(CO)C2=C(C)C3(CC3)[C@@](C)(O)C(=O)C2=C1 | -17% (active)
COC1=C(C)C(=O)C2=C(C1=O)C(CO)N1C(C#N)C3CC4C(C1C2N1CCOC41)N3C (stereo not given) | -23.1% (active)
CC[n+]1c(-c2ccccc2)c2cc(N)ccc2c2ccc(N)cc21 | 81% (inactive)
CN1CCN(c2ccc([N+](=O)[O-])c3no[n+]([O-])c23)CC1 | -75.2% (active)
COc1cccc2c1cc([N+](=O)[O-])c1c(C(=O)O)cc3c(c12)OCO3 | 9.19% (active) and 88% (inactive)
CCOC(=O)C(NC(=O)C(Cc1ccc(N(CCCl)CCCl)cc1)NC(C)=O)C(C)C (stereo not given) | 40.8% (inactive)
C[C@]12CC[C@H](O)CC1=CC[C@@H]1[C@@H]2CC[C@]2(C)C(=O)CC[C@@H]12 | 87.3% (inactive)
NCCc1ccc(OCc2ccccc2)c(OCc2ccccc2)c1 | 81.6% (inactive)
Oc1cccc2cccnc12 | 103% (inactive) and 100% (inactive) and 107% (inactive)
COc1ccccc1/C=C(/C)[N+](=O)[O-] | 85.8% (inactive) and 95.1% (inactive)
CC1=C2C(=O)[C@H]3[C@@H](CC=C4C[C@@H](O)CC[C@@]43C)[C@@H]2CC[C@]12O[C@@H]1C[C@H](C)CN[C@H]1[C@H]2C | 103% (inactive)
Cc1cc(N=Nc2ccccc2C)ccc1N | 54.7% (inactive)
COc1ccc(OC)c(/C=C/[N+](=O)[O-])c1 | -3.49% (active)
CC[C@](O)(C(=O)O)c1cc2n(c(=O)c1CO)Cc1cc3ccccc3nc1-2 | -28.8% (active)
Cc1c(N)nc([C@H](CC(N)=O)NC[C@H](N)C(N)=O)nc1C(=O)N[C@H](C(=O)N[C@H](C)[C@@H](O)[C@H](C)C(=O)N[C@H](C(=O)NCCc1nc(-c2nc(C(=O)NCCC[S+](C)C)cs2)cs1)[C@@H](C)O)C(OC1OC(CO)C(O)C(O)C1OC1OC(CO)C(O)C(OC(N)=O)C1O)c1cnc[nH]1 (stereo not given in full) | 26.4% [2.5 µM] (inactive)
CC[C@@]1(O)C(=O)OCc2c1cc1n(c2=O)Cc2cc3ccccc3nc2-1 | -37.9% (active)
Oc1cc[c]([Hg][Cl])cc1 | 110% (inactive)
CCC1(O)CC(OC2CC(N(C)C)C(OC3CC4OC5CC(=O)C(C)OC5OC4C(C)O3)C(C)O2)c2c(cc3c(c2O)C(=O)c2c(O)ccc(O)c2C3=O)C1C(=O)OC (stereo not given) | -15.4% (active)
O=C1c2ccccc2C(=O)C(Cl)C1Cl (stereo not given) | 64.5% (inactive)
Cc1ccc(C(=O)OC(C(=O)O)C(OC(=O)c2ccc(C)cc2)C(=O)O)cc1 (stereo not given) (tested in a mixture with another compound) | 50.7% (inactive)
CCCCCCCCCCCC1CCCC(C)N1 (stereo not given) | 86.6% (inactive)
CC(=O)O[C@H]1C[C@@H]2OC3C=C(C)CCC3(C)[C@@]1(C)[C@@]21CO1 (stereo not given in full) | -16.9% (active) and -24.9% (active)
CC[C@@]1(O)C[C@H](OC2CC(N(C)C)C(OC3CC(O)C(OC4CCC(=O)C(C)O4)C(C)O3)C(C)O2)c2c(cc3c(c2O)C(=O)c2c(O)ccc(O)c2C3=O)[C@H]1C(=O)OC (stereo not given in full) | -53.5% (active)
C[C@H]1CCC/C=C/[C@@H]2C[C@H](O)C[C@H]2[C@H](O)/C=C/C(=O)O1 | -2.67% (active)

test system: A498 renal; test: as above; settings: 10 µM unless noted

Structure (SMILES) | growth
CC[C@@]1(O)C[C@H](OC2CC(N(C)C)C(O)C(C)O2)c2c(O)c3c(c(O)c2[C@H]1OC1CC(N(C)C)C(O)C(C)O1)C(=O)c1cccc(O)c1C3=O (stereo not given in full) | -68% (active)
COC1CC(CC2CCC(C)C(C(C)C(=O)O)O2)OC2(OC(C)(C3CCC(C)(C4OC(C5OC(O)(CO)C(C)CC5C)CC4C)O3)CC2C)C1C (stereo not given) | -68.8% (active)
CCC(=O)OC1CCn2c1nc1c2C(=O)C(C)=C(N2CC2)C1=O (stereo not given) | -77.6% (active)
CO[C@H](/C(C)=C/C=C/C(C)=C/c1coc(C)n1)[C@H](C)[C@H]1C[C@@H](O)[C@@]2(C)O[C@H]2/C=C/[C@@H](C)[C@@H]2C[C@@H](CC(=O)O2)C[C@H]2O[C@@H]2C(=O)O1 | 26.1% (inactive)
CC1=C(CO)C2=C(C)C3(CC3)[C@@](C)(O)C(=O)C2=C1 | -66.5% (active)
COC1=C(C)C(=O)C2=C(C1=O)C(CO)N1C(C#N)C3CC4C(C1C2N1CCOC41)N3C (stereo not given) | -67.7% (active)
CC[n+]1c(-c2ccccc2)c2cc(N)ccc2c2ccc(N)cc21 | 60.4% (inactive)
CN1CCN(c2ccc([N+](=O)[O-])c3no[n+]([O-])c23)CC1 | -34.8% (active)
COc1cccc2c1cc([N+](=O)[O-])c1c(C(=O)O)cc3c(c12)OCO3 | 87.2% (inactive) and 107% (inactive)
CCOC(=O)C(NC(=O)C(Cc1ccc(N(CCCl)CCCl)cc1)NC(C)=O)C(C)C (stereo not given) | 107% (inactive)
C[C@]12CC[C@H](O)CC1=CC[C@@H]1[C@@H]2CC[C@]2(C)C(=O)CC[C@@H]12 | 92% (inactive)
NCCc1ccc(OCc2ccccc2)c(OCc2ccccc2)c1 | 79% (inactive)
Oc1cccc2cccnc12 | 137% (inactive) and 99.4% (inactive) and 83.7% (inactive)
COc1ccccc1/C=C(/C)[N+](=O)[O-] | 99.1% (inactive) and 118% (inactive)
CC1=C2C(=O)[C@H]3[C@@H](CC=C4C[C@@H](O)CC[C@@]43C)[C@@H]2CC[C@]12O[C@@H]1C[C@H](C)CN[C@H]1[C@H]2C | 103% (inactive)
COc1ccc(OC)c(/C=C/[N+](=O)[O-])c1 | 18.5% (inactive)
CC[C@](O)(C(=O)O)c1cc2n(c(=O)c1CO)Cc1cc3ccccc3nc1-2 | -76.5% (active)
Cc1c(N)nc([C@H](CC(N)=O)NC[C@H](N)C(N)=O)nc1C(=O)N[C@H](C(=O)N[C@H](C)[C@@H](O)[C@H](C)C(=O)N[C@H](C(=O)NCCc1nc(-c2nc(C(=O)NCCC[S+](C)C)cs2)cs1)[C@@H](C)O)C(OC1OC(CO)C(O)C(O)C1OC1OC(CO)C(O)C(OC(N)=O)C1O)c1cnc[nH]1 (stereo not given in full) | 84.1% [2.5 µM] (inactive)
CC[C@@]1(O)C(=O)OCc2c1cc1n(c2=O)Cc2cc3ccccc3nc2-1 | -77.4% (active)
Oc1cc[c]([Hg][Cl])cc1 | 107% (inactive)
CCC1(O)CC(OC2CC(N(C)C)C(OC3CC4OC5CC(=O)C(C)OC5OC4C(C)O3)C(C)O2)c2c(cc3c(c2O)C(=O)c2c(O)ccc(O)c2C3=O)C1C(=O)OC (stereo not given) | -71.4% (active)
O=C1c2ccccc2C(=O)C(Cl)C1Cl (stereo not given) | 133% (inactive)
Cc1ccc(C(=O)OC(C(=O)O)C(OC(=O)c2ccc(C)cc2)C(=O)O)cc1 (stereo not given) (tested in a mixture with another compound) | 77.7% (inactive)
CCCCCCCCCCCC1CCCC(C)N1 (stereo not given) | 95.8% (inactive)
CC(=O)O[C@H]1C[C@@H]2OC3C=C(C)CCC3(C)[C@@]1(C)[C@@]21CO1 (stereo not given in full) | -38.7% (active)
CC[C@@]1(O)C[C@H](OC2CC(N(C)C)C(OC3CC(O)C(OC4CCC(=O)C(C)O4)C(C)O3)C(C)O2)c2c(cc3c(c2O)C(=O)c2c(O)ccc(O)c2C3=O)[C@H]1C(=O)OC (stereo not given in full) | -78.6% (active)
C[C@H]1CCC/C=C/[C@@H]2C[C@H](O)C[C@H]2[C@H](O)/C=C/C(=O)O1 | -37.1% (active)
